Assay outcomes deposited in PubChem BioAssay by National Center for Advancing Translational Sciences (NCATS).
Sampled rows, rich in hits. Any-hit rate of the full collection: about 0.51%.
Epigenetic derep: derepresses silenced GFP reporter in murine cells; murine LDR cells, GFP reporter derepression, 30 h; Potency, µM (titrated, usually from 53.9 µM), for the others: at the top dose GFP activation, hits mostly activators; 280,000 compounds, 0.2% hits; AID 1865; note: % of control where 0% means no effect; nearly all actives have a fitted effect of over 60% in size
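GFP-positive cell count by laser-scanning cytometry (objects 20–120 um) after 30 h, 37 C compound exposure of murine LDR cells; reporter is CMV-GFP integrated at a silenced locus, inducible by HDAC or DNMT inhibitors.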
PINK1 expr mod: modulators of PINK1 expression. PINK1 immunofluorescence, high-content cytometry, 24 h. Potency, µM (titrated, usually from 76.6 µM), without a hit: at the highest dose activation (PINK1 increase), actives largely listed as activators. 410,000 compounds, 0.2% hits. AID 624263; active = well fitted activation curve with a large enough effect; inconclusive = small, poorly fitted or top-dose-only effect; cell line not stated here; note: % of control where 0% means no effect; nearly all actives have a fitted effect of over 65% in size
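Compound titrations (5 concentrations, 24 h) on a stable cell line; DMSO and CCCP controls. Endpoint: fixed-cell PINK1 immunofluorescence with mitochondrial, cell and nuclear markers, scanned by microplate cytometer.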
Vif-A3F inh: inhibitors of Vif-A3F interaction; Potency, µM (top dose mostly 46.1 µM), for inactives: at the top dose activity, negative = active; HeLa A3F-eYFP + Vif (tagged APOBEC3F with the HIV-1 protein that degrades it), YFP fluorescence increase; 390,000 compounds, 0.2% hits; note: % of control where 0% means no effect; nearly all actives have a fitted effect of over 65% in size
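HeLa cells stably expressing A3F-eYFP plus Vif, plated and incubated overnight at 37 deg C, then exposed to compounds overnight at 37 deg C. Blocked degradation read as raised yellow fluorescence (Ex 488/Em 500-530).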
Vif-APOBEC3G blk: inhibitors of Vif-APOBEC3G interaction; Q9HC16; AID 602310; Potency, µM (doses to about 46.1 µM), for inactives: top-dose activity, negative = active, actives largely listed as inhibitors; 410,000 compounds, 0.076% hits; HeLa A3G-eYFP + Vif (tagged APOBEC3G with the HIV-1 protein that degrades it), YFP fluorescence, overnight; note: % is set by controls: 0 for no effect and ±100 for the full control effect; nearly all actives have a fitted effect of over 60% in size
Target sequence (Q9HC16 whole entry, looked up): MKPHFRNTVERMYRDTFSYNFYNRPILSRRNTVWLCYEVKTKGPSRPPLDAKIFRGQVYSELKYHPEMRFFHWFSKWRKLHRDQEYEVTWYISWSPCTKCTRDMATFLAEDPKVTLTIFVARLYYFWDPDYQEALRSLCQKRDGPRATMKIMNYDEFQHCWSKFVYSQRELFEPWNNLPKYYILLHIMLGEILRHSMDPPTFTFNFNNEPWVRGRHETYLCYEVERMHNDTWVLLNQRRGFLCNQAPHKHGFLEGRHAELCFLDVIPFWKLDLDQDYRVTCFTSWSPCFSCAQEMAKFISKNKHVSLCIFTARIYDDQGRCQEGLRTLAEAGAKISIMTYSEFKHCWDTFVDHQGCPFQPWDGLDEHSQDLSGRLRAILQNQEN
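Read-out is eYFP fluorescence (Ex 488/Em 500-530) from Vif-expressing HeLa A3G-eYFP cells; more signal means A3G escaped Vif-mediated degradation. Cells plated overnight, compound pinned in, incubated overnight at 37 deg C.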
* = called active by the depositor; ? = inconclusive; nt = no result given; [ ] = remark or other dose. Unless noted, calls come from the whole dose curve; as a rule, active = well fitted curve in the direction sought with a large enough effect; inconclusive = small, poorly fitted or top-dose-only effect, or another doubt; inactive = no such curve, though single readings can be large; an effect the other way counts as inactive or inconclusive. Potency is the fitted concentration of half-maximal effect.

SMILES	Epigenetic derep	PINK1 expr mod	Vif-A3F inh	Vif-APOBEC3G blk
CC1CCCN(c2nc3nonc3nc2Nc2ccccc2F)C1 (stereo unspecified)	1%	2%	3%	-7%
Nc1nonc1C(=O)N/N=C/c1cc2c(cc1[N+](=O)[O-])OCO2	nt	40µM*	-2%	-8%
COc1cccc(-c2nc3cc4c(cc3cc2CN(C(=O)c2cc(C)nn2C)C2CC2)CCC4)c1OC	nt	3%	nt	nt
CCOc1cc(-c2nnc(SCC(=O)Nc3ccc(F)c(F)c3)nc2-c2ccc(OC)c(OCC)c2)ccc1OC	16µM*	13%	2%	-4%
Cc1cnc(-n2ncc(C(=O)N(C)CC3COCCO3)c2C2CC2)nc1-c1cccs1 (stereo unspecified)	nt	0%	nt	nt
CN1C[C@@H]2C(c3ccccc3)C3(c4ccc(C#N)cc4)CC2(C3)[C@H]1c1ccccc1 (stereo partly specified)	0%	-2%	-2%	0%
CN1/C(=C\C=C(C#N)C#N)C(C)(C)c2ccccc21	25µM*	5%	11µM*	-2%
COc1cccc(CN2CCC(n3cc(C(=O)NC4CCCC4)nn3)CC2)c1O	nt	0%	nt	nt
COc1ccc(/C=C2\SC(N)=NC2=O)cc1Br	nt	7%	5%	1%
OCC[n+]1ccc(/C=C/c2c[nH]c3ccccc23)cc1	2%	40µM*	3.5µM*	?
Cc1nc(SCc2nc3ccc(C(F)(F)F)cc3[nH]2)c2oc3ccccc3c2n1	nt	16µM*	-2%	?
CC12CC3CC(C)(C1)CC(C(=O)NC(=S)N1CCOCC1)(C3)C2	1%	nt	2%	10µM*
N#C/C(N=Nc1ccccc1O)=N\Nc1ccccc1O	nt	?	11µM*	?
O=C(/C=C/c1ccccc1)NC(NC(=S)Nc1ccc(Cl)cc1Cl)C(Cl)(Cl)Cl (stereo unspecified)	0%	10µM*	-20%	-1%
Cc1cccc(CN2C[C@H](Sc3ccccn3)C[C@H]2C(=O)Nc2ccc3sc(C)nc3c2)c1	nt	-1%	nt	nt
COc1cccc(CN2CCCC(c3nc(-c4ccncc4)ncc3-c3ccccc3)C2)c1O (stereo unspecified)	nt	4%	nt	nt
S=C(Nc1cccc2ccccc12)NN1CCOCC1	0%	1%	-5%	2%
O=C(NCc1cccnc1)c1cnn(-c2ncc3c(n2)-c2ccccc2CCC3)c1C1CC1	nt	0%	nt	nt
Oc1sc(C=Nc2ccccc2)c2ccccc12	?	-3%	25µM*	11µM*
Nc1ccc2nc3c(=O)n(C4CCCCC4)c(=O)[nH]c3nc2c1	2%	0%	13µM*	?
O=C(CSCc1ccc(Cl)cc1)Nc1cc([N+](=O)[O-])ccc1O	1%	14µM*	-1%	2%
Cc1cc([N+](=O)[O-])ccc1NC(=O)/C=C/c1cccs1	1%	12%	0%	-2%
CCN1C(=O)/C(=C/c2ccc(N3CCCC3)cc2)NC1=S	?	14%	25µM*	8.9µM*
CC1CN(c2ncc(/C=N/NC(=O)c3ccccc3O)s2)CC(C)O1 (stereo unspecified)	2%	0%	4%	-2%
Oc1cc(-c2ccncc2)cc2cccnc12	nt	0%	1%	?
SMILES	Epigenetic derep	PINK1 expr mod	Vif-A3F inh	Vif-APOBEC3G blk
FC(F)(F)c1cccc(N2CCN(C(=S)NC3CCCCC3)CC2)c1	-1%	32µM*	-24%	2%
COc1ccc(-n2c(C)cc(C3=NNC(=NC4CC4)SC3)c2C)cc1	3%	32µM*	-12%	-23%
CCOC(=O)C1=C(O)/C(=C/c2cn(CC(=O)NCC3CCCO3)c3ccccc23)SC1=Nc1ccc(C)cc1 (stereo unspecified)	nt	14µM*	?	?
CN(C)CCNc1ccc2nnn3c4ccc(O)cc4c(=O)c1c23	nt	-2%	?	-11%
COc1cc2nc3c(c([Si](C)(C)C(C)(C)C)c2cc1OC)Cn1c-3cccc1=O	7.9µM*	nt	nt	nt
CCCN1C(=O)/C(=C/c2ccc(N3CCOCC3)cc2)NC1=S	1%	10%	?	?
c1ccc(N2CCN(c3nc4ccccc4n4nnnc34)CC2)cc1	-2%	3%	?	-16%
Fc1cccc(NC(=S)NC2CCCCCCC2)c1	nt	16µM*	?	2%
Cc1ccc(-c2nc(SCC(=O)Nc3cc(S(=O)(=O)N4CCCCC4)ccc3Cl)n[nH]2)cc1	-1%	32µM*	6%	-5%
c1ccc(C2=NN(c3ccccc3)CC2)cc1	-5%	1%	13%	1%
Cc1ccc(C(=O)N(Cc2cc3cccc(C)c3nc2N2CCC(O)CC2)C2CC2)cc1	nt	1%	nt	nt
c1cncc(OC2CCN(Cc3ccc4c(c3)CN(Cc3nc5ccccc5s3)CCO4)CC2)c1	nt	0%	nt	nt
O=C(NC1CCC(n2cc(C(=O)NC3CC3)nn2)CC1)C(=O)c1ccccc1 (stereo unspecified)	nt	0%	nt	nt
O=C(NCCCSc1ccccc1)c1cc(Cl)ccc1O	nt	18µM*	2%	1%
COc1ccc2c(c1)c1nc3ccccc3nc1n2CC(=O)OC(C)C	?	?	25µM*	-18%
CCSc1nnc(-c2sc3nnc(-c4ccccc4)c(-c4ccccc4)c3c2N)o1	?	0%	13µM*	3.2µM*
COc1ccc(/C=C2\SC(=S)N(CCC(=O)NC3=NCCS3)C2=O)cc1OC	13%	8%	?	2%
CCCCCn1c(NC(=O)c2ccco2)c(S(=O)(=O)c2ccc(C)cc2)c2nc3ccccc3nc21	-1%	-1%[38.3 µM]	-2%	-1%
Cc1cc(CNC(=O)c2cnn(-c3nccc(-c4cc(C)sc4C)n3)c2C2CC2)on1	nt	0%	nt	nt
COc1ccc(/C(C)=N/Nc2nc(C)cc(-c3ccccc3)n2)cc1	nt	4%	7%	-1%
COC(=O)CCC(=O)OC1(C)C(=O)C2=COC(c3ccc(OC)cc3)=CC2=C(Br)C1=O (stereo unspecified)	0%	0%	-3%	-2%
Cc1ccc2nc(/C(C#N)=C/c3ccc(-c4ccc(F)cc4F)o3)[nH]c2c1	?	0%	?	11µM*
Cc1c(C(=O)NC(C)(C)C)sc2ncnc(NCCN(C)C)c12	nt	0%	nt	nt
O=c1oc2ccccc2n1CCn1c2ccccc2c2nc3ccccc3nc21	0%	7%	1%	0%
C=CCn1c(=O)/c(=C/c2ccc(O)cc2)s/c1=C(/C#N)c1nnc2n1CCCCC2	-1%	-3%[38.3 µM]	?	-2%
SMILES	Epigenetic derep	PINK1 expr mod	Vif-A3F inh	Vif-APOBEC3G blk
O=C(NCC1(N2CCOCC2)CCCCCC1)c1cnn(-c2nccc(-c3ccco3)n2)c1C1CC1	nt	1%	nt	nt
N#Cc1ccc(NC(=O)Nc2ccc(Oc3ccc(NC(=O)Nc4ccc(C#N)cc4)cc3)cc2)cc1	4%	45µM*	0%	3%
CC(=O)Nc1sc(/C(C#N)=C\c2cccc(Cl)c2)nc1-c1ccc(C)cc1	7.9µM*	2%	10µM*	4µM*
CCC(C)Sc1cc(C(F)(F)F)c(C(=O)Nc2ccc(Cl)cc2)cn1 (stereo unspecified)	0%	18µM*	2%	0%
Nc1c(C(=O)Nc2ccc(S(=O)(=O)N3CCCC3)cc2)sc2nc3cc4c(cc3cc12)CCC4	3.5µM*	?	10µM*	13µM*
CC(=O)Nc1ccc2c3c(cccc13)C(=O)N(c1ccccc1)C2=O	8%	-1%	?	5%
CC(C)c1ccc(-n2c(-c3ccccc3)c[n+]3c2CCc2ccccc2-3)cc1	-3%	?	10%	-4%
COc1ccc(/C=c2\s/c(=C/C(=O)c3ccc(C)cc3)[nH]c2=O)c(OC)c1	7%	?	25µM*	?
